Experimental data published in PubChem BioAssay AID1863 (Southern Research Specialized Biocontainment Screening …, 2009).
The campaign covered roughly 300,000 compounds. About 480 (0.16%) were called active.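 The calls were made as follows: active = inhibition over 29.93%, a cutoff 3 SD above the screen mean, later confirmed by dose response; inconclusive = inhibition over 29.93% but no dose response follow-up; inactive = inhibition at most 29.93% or unconfirmed.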 Not all results are given here. Results with a measured potency or affinity are listed apart.

experiment: PhoP-dependent GFP reporter repression – Salmonella Typhimurium, primary screen (AID 1863);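 also: 0% = low Mg2+ inducing control and 100% = high Mg2+ repressing control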; conditions: S. Typhimurium PhoP-regulated promoter GFP reporter, 4 h; at 50 µM; active compounds read high

inhibition, inactive:
Cc1ccc(SC2=C(Sc3ccc(C)cc3)C(=O)c3ccccc3C2=O)cc1 4.97%, O=S1(=O)N=C(SCCO)c2ccccc21 -8.43%, CCn1c(SCC(=O)NCCc2ccccc2)nc2c([nH]c3ccccc32)c1=O -1.21%, CCCc1nc2ccc(NC(=O)NCCC(=O)OCC)cc2c(=O)n1Cc1cccc(Cl)c1 6.26%, O=C(NOC(=O)c1ccccc1F)c1ccc(OC(F)F)cc1 -1.76%, CCCCOC(=O)Cn1c2ccc(OC)cc2c2nc3ccccc3nc21 -30.4%, CCCCCOC(=O)Cn1c(=O)oc2ccc(C)cc21 8.75%, CCCCCCCCCCOC(=O)Cn1c(COc2ccccc2C)[n+](C)c2ccccc21 13.3%, Cn1c(COc2ccccc2O)[n+](C)c2ccccc21 19.1%, O=C(O)Cn1c(COc2ccc(Cl)cc2)nc2ccccc21 -9.39%, CCCCc1n(CC(=O)c2ccc(Cl)cc2)c2ccccc2[n+]1C 7.69%, CCCCOC(=O)Cn1c(=O)n(CC(=O)OCCCC)c2ccccc21 1.46%, CCOC(=O)Cn1c(=N)n(CCOc2cccc(C)c2)c2ccccc21 -6.78%, Cc1onc(-c2c(Cl)cccc2Cl)c1C(=O)Nc1ccc2c(c1)OCO2 5.51%, CN1CCN(NC(=S)NC2CCCCC2)CC1 2.99%, CC1(c2ccncc2)Nc2ccccc2-c2nc3ccccc3n21 (stereo unspecified) 4.56%, CC1CCCCC1NC(=O)CNC(=O)c1cccs1 (stereo unspecified) 0.65%, COC(=O)c1cc(OC)c(OC)cc1NC(=S)N1CCN(Cc2ccccc2)CC1 -2.33%, CCN(Cc1ccccc1)Cc1ccc(OCc2ccccc2)cc1 -0.23%, CC(=O)c1ccc(OCc2cc(C(=O)N3CCN4CCCC4C3)no2)cc1 (stereo unspecified) -1.66%, CCCCCCOc1ccc(C(=O)O)cc1 -7.54%, CCCCCOC(=O)Cn1c(=O)oc2ccccc21 5.08%, CCCCOC(=O)Cn1c(=O)oc2ccc(C)cc21 1.86%, CCCCOC(=O)Cn1c(=N)n(CCC)c2ccccc21 8.26%, CCN(CC)CCN1C(=O)c2ccccc2NC1c1cccc(F)c1 (stereo unspecified) -1.91%, CCN(c1ccc(NC(=O)COC(=O)/C=C/c2cccs2)cc1)C(C)C 1.21%, CCOc1ccc(S(=O)(=O)N(CCO)CCO)cc1-c1nc2c(C(C)(C)C)nn(C)c2c(=O)[nH]1 6.61%, COCCCNCCCOc1ccc(Cl)cc1Br 16.4%, OCCNCCCOc1ccc(Cl)cc1Br 9.05%, Cc1cc(Br)ccc1OCCNCc1ccccc1 5.75%, Clc1ccc(OCCCNCc2ccccc2)c2ccccc12 13.7%, COCCNCCCOc1ccc(Br)cc1Cl 2.25%, CCc1cc(OCCCCNCc2ccccc2)ccc1Cl -6.28%, O=C(COC(=O)c1ccncc1)NCc1ccccc1 -7.25%, CN(CC(=O)Nc1ccc(OC(F)(F)F)cc1)C1CCCCC1 9.36%, COc1cccc(NC(=O)CN(C)C(=O)c2ccc(-c3ccccc3Cl)o2)c1 -0.25%, COCc1cc(=O)[nH]c(-c2ccccc2)n1 9.5%, COc1ccc(/C=C2/SC(=O)N(CCC(=O)Nc3ccc(C)cc3)C2=O)cc1OC 1.5%, Clc1ccccc1OCCn1ccnc1 21.2%, Clc1ccccc1OCCCn1ccnc1 2.45%, Clc1ccc(OCCn2ccnc2)c(Cl)c1 26.6%, c1ccc2cc(OCCCn3ccnc3)ccc2c1 -2%, COc1ccc(Cc2noc(CN(C)CC3CCN(Cc4ccccc4)CC3)n2)cc1OC 0.81%, N#CCCN(C(=O)CSc1nc2nc(-c3cccs3)cc(C(F)(F)F)c2c(=O)[nH]1)c1ccccc1 -5.71%, CC(C)C(=O)NC(=S)Nc1ccccn1 1.05%, COc1ccc(-c2cc(C(=O)Nc3c(C)n(C)n(-c4ccccc4)c3=O)c3ccccc3n2)cc1 6.3%, O=C(O)CNC(=O)c1ccc(NC(=O)/C(=C/c2cccc([N+](=O)[O-])c2)NC(=O)c2ccco2)cc1 1.55%, COc1cc2nc(Nc3ccc(C)c(Cl)c3)nc(N)c2cc1OC -5.89%, Cc1ccc(Nc2nc(N)c3ccccc3n2)cc1C -7.22%, CCOC(=O)N1CCN(C(=O)c2ccc(C)c(S(=O)(=O)Nc3cccc(C)c3C)c2)CC1 -9.54%, Cc1nc(SC(C(=O)c2ccccc2)c2ccccc2)nc2ccccc12 (stereo unspecified) 5.08%, O=Cc1c(N2CCC3(CC2)OCCO3)nc2ccccn2c1=O -5.94%, Cc1cc(N/N=C/c2ccc(O)cc2)c2cccc(C)c2n1 -15.4%, COc1ccc(/C=N/Nc2cc(C)nc3ccc(Br)cc23)cc1 -2.21%, Cc1cc(N/N=C/c2ccc(N(C)C)cc2)c2ccccc2n1 5.73%, COc1cccc2c(N/N=C/c3ccccc3)cc(C)nc12 -2.56%, Cc1ccccc1NC(=O)NC1(C(=O)NCC2CCCO2)CCCCC1 (stereo unspecified) -0.07%, CC1CCCC(C)N1/N=C/c1ccccc1Br (stereo unspecified) -3.03%, CC1CCCC(C)N1/N=C/c1cccc(Br)c1 (stereo unspecified) -2.2%, CC1(C)NC(=O)N(CC(O)CN(c2ccccc2)S(=O)(=O)c2ccccc2)C1=O (stereo unspecified) -1.71%, Cc1ccc(C(=O)N/C(=C\c2ccco2)C(=O)NCc2cccnc2)cc1 2%, CC1(C)C(=O)Nc2ccccc2N1C(=O)Cn1ncc(Cl)c(Cl)c1=O 1.69%, O=C(Nc1cc(N2CCCCC2)ncn1)c1ccccc1 1.2%, COc1ccc(CCNC(=O)c2cc(COc3c(F)cccc3F)on2)c(OC)c1 6.23%, O=C(NC1CCCc2ccccc21)c1ccc([N+](=O)[O-])cc1 (stereo unspecified) -2.23%, O=[N+]([O-])c1ccccc1CNC1CCCc2ccccc21 (stereo unspecified) -9.02%, CNC(=O)c1cn(-c2ccc(Cl)cc2)c(=O)c2ccccc12 -7.59%, CO[C@@H]1[C@@H](OC(N)=O)[C@@H](O)C(Oc2ccc3c(O)c(NC(=O)c4ccc(O)c(CC=C(C)C)c4)c(=O)oc3c2C)OC1(C)C (stereo partly specified) 12.3%, Cc1c(O)ccc2c(O)c(NC(=O)c3ccc4c(c3)CCC(C)(C)O4)c(=O)oc12 -3.81%, CCC1=C(c2ccc(C)cc2)S(=O)(=O)N=C1N1CCC(C(=O)NCCCN2CCCCC2)CC1 -2.43%, Nc1cccc2nsnc12 -14.7%, COc1ccc(-n2nc3cc(N)c(Br)cc3n2)cc1 -2.59%, CCOC(=O)CCCNC(=O)CSc1nnc(-c2ccccc2)c(-c2ccccc2)n1 -8.06%, COC(=O)c1c(C)[nH]c(O)c1C=Nc1ccc(Oc2ccccc2)cc1 -5.37%, CO[C@H]1C=CO[C@@]2(C)Oc3c(C)c(O)c4c(O)c(c5c(nc6cc(C)ccn65)c4c3C2=O)NC(=O)C(C)=CC=C[C@H](C)[C@H](O)[C@@H](C)[C@@H](O)[C@@H](C)[C@H](OC(C)=O)[C@@H]1C -3.25%, CC(/C=C/c1ccccc1F)=N\NC(=O)c1cccc(F)c1 3.59%, O=S(=O)(NCC1CCCO1)c1ccc(NS(=O)(=O)c2ccc(F)cc2)cc1 (stereo unspecified) 0.92%, N#C/C(=C(/O)CSc1ncn[nH]1)c1nc2ccccc2[nH]1 6.19%, Cc1ccccc1/C=N/Nc1ccc(Cl)nn1 1.24%, Fc1ccccc1/C=N/Nc1ccc(Cl)nn1 -8.24%, C=CCN=C1CC(C)(C)C(C(=O)OC)C(O)=C1C(=O)CCC (stereo unspecified) -0.51%, COc1ccc(Cc2nnc(Nc3ccc(C)cc3)o2)cc1OC 1.4%, O=S(=O)(c1ccc2c(c1)OCCO2)N1CCN(Cc2ccc3c(c2)OCO3)CC1 -0.33%, CN1/C(=C\C=N\O)C(C)(C)c2ccccc21 -8.82%, Brc1ccc(CNCc2cccs2)cc1 10.4%, Fc1ccc(CNCc2ccccc2Cl)cc1 5.07%, COc1ccccc1CNCc1ccc(C)cc1 8.2%, COc1ccccc1CNC(=S)NCc1ccc(F)cc1 -5.45%, COc1cc(CNCCc2ccc(F)cc2)ccc1OCc1ccc(Cl)nc1 23.3%, c1csc(CNCc2ccncc2)c1 -5.07%, COc1ccc(NC(=O)COC(=O)CCCc2c[nH]c3ccccc23)cc1 -12.1%, Cc1cc(C)n(C(=O)Cn2nc(C)c(Cl)c2C)n1 3.42%, O=C(c1ccccc1F)N1CCN(S(=O)(=O)c2ccc3c(c2)OCCO3)CC1 6.03%, Cc1c(NC(=O)CSc2nnnn2-c2ccc(F)cc2)c(=O)n(-c2ccccc2)n1C -6.82%, O=C1NC(C(F)(F)F)(C(F)(F)F)N=C2SC=CN12 -6.31%, O=c1[nH]nc(-c2ccc(F)cc2)cc1Cc1ccc(F)cc1 -10.7%, O=C(Nc1cccc(Cl)c1)Nc1ccnc(-c2cccnc2)n1 5.1%, O=C(Oc1c(CN2CCOCC2)cc(Cl)c2cccnc12)c1ccc(F)cc1 29.7%, Oc1c(CN2CCN(c3ccccn3)CC2)cc(Cl)c2cccnc12 20.1%, Oc1c(CN2CCN(c3ccccc3)CC2)cc(Br)c2cccnc12 4.78%, CCOC(=O)N1CCN(Cc2cc(Cl)c3cccnc3c2O)CC1 -0.11%
